PAX8 inh HTS: inhibitors of PAX8 transcriptional activity in RMG-I cells; RMG-I TPO-luciferase reporter, SteadyGlo, 24 h; inhibition, % at 12.6 µM; 360,000 tested, 1.2% active; AID 652154;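 active = mean replicate inhibition at least 60% with every replicate also reaching 60%; inconclusive = only one of the two criteria is met; inactive = mean below 60% and not all replicates reaching 60%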;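 also: luciferase light reporting Pax8 driven TPO promoter activity; plate controls were median of neutral control wells for no effect and mitoxantrone controls for full effect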
PGC1a acetyl inh: modulators of PGC1a acetylation | U2OS PGC1a acetylation, AlphaScreen anti-acetyl-lysine; with virally co-expressed GCN5 acetyltransferase | inhibition, % at 15.6 µM | 350,000 tested, 0.17% active | AID 651687;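 active = every replicate shows inhibition of at least 40%; inconclusive = mean inhibition at least 40% but some replicate below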;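 also: 0% = neutral control wells and 100% = positive control wells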
SIRT5 block: blocks human SIRT5 desuccinylation of peptide; inhibition, % at 15 µM; AID 652115; 330,000 tested, 1.1% active; Purified SirT5, succinyl-peptide AMC, trypsin-coupled fluorescence; in the data active = inhibition above about 15%; inconclusive = no clear call, values can overlap the other calls
Target sequence (Q9NXA8 whole entry, looked up): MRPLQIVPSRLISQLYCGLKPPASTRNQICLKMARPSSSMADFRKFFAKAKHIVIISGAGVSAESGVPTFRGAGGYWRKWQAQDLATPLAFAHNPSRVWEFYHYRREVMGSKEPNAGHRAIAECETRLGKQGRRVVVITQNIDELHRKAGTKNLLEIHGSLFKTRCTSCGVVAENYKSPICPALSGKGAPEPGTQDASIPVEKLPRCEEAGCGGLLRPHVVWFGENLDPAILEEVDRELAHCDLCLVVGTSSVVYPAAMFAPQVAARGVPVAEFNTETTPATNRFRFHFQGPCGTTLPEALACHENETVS
rRNA inh HTS: inhibitors of bacterial rRNA selective over humanized ribosomes | 350,000 tested, 1.6% active | GFP signal change (wild-type ribosome), % (concentration not given with the values) | E. coli WT GFP vs humanized-ribosome RFP mutants, fluorescence, 24 h; hits give low values; DMSO median 0, no signal -100 | AID 720706;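 active = significant combined selectivity score with lowered wild-type GFP, culture density cut under 30%, mutant RFP and density less affected; inactive = any of these conditions unmet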
LGR2 inh: Drosophila LGR2 receptor signaling inhibition; AID 720647; 380,000 tested, 0.35% active; inhibition, % at 9.99 µM; HEK293 LGR2, CRE-luciferase, bursicon-stimulated, 4 h;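 active = drop in luminescence signal, shown as inhibition above about 50% in the replicate tests, limit read from the data, passing the limit was not always enough; inconclusive = probably only some replicates passing the limit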;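 also: agonist challenge used bursicon conditioned medium at about half maximal strength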
EWS-Fli inh: blocks EWS/Fli oncoprotein-driven transcription | 350,000 tested, 0.67% active | inhibition, % at 12.6 µM | A673 NR0B1-luciferase reporter, viability-normalised | AID 651661;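 active = mean inhibition of at least 50% after viability correction, with every replicate also passing that limit; inconclusive = mean reaches 50% but only one of two replicates passes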;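 also: firefly luciferase signal divided by Alamar Blue viability fluorescence both relative to DMSO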
* = called active by the depositor; u = inconclusive; x = no result given; ! = not confirmed by another sample. A selection: hits, their analogues and other compounds. The true share with any hit is near 3.4%.

SMILES	PAX8 inh HTS	PGC1a acetyl inh	SIRT5 block	rRNA inh HTS	LGR2 inh	EWS-Fli inh
C=C1C(=O)[C@]23C[C@H]1CC[C@H]2[C@]1(C)[C@@H](OC(C)=O)CC[C@@](C)(C(=O)O)[C@H]1C[C@@H]3OC(C)=O	86*	-11	-1	23	-3	10
Cc1ccc(C(c2cc(Cl)c3cccnc3c2O)N2CCN(C)CC2)cc1 (stereo not given)	x	6	x	x	x	x
C[C@H](CO)N1C[C@H](C)[C@H](CN(C)S(=O)(=O)c2ccc(F)cc2)Oc2ncc(C#Cc3ccc(C(F)(F)F)cc3)cc2C1=O	38	-7	7	4	18	24
O=C(CN1CCOCC1)N1CC(=O)N2[C@H](C1)[C@H](c1ccc(-c3cccc(F)c3)cc1)[C@@H]2CO	x	9	2	5	-1	-5
Cc1ccc(NC(=O)C(C)OC(=O)CCNS(=O)(=O)c2ccc(C)cc2)cc1 (stereo not given)	70*	x	-3	-1	2	0
CCCNC(=O)[C@H]1[C@H](CO)[C@H]2Cn3c(ccc(-c4ccc(F)cc4)c3=O)[C@H]2N1CC1CC1	4	x	16*	-3	2	-6
CCO[C@H]1OC(C(=O)N2CCN(Cc3ccccc3)CC2)=C[C@@H](c2ccccc2)[C@@H]1CCCO	-4	-30	-2	-32*	2	16
COc1ccc(C)cc1NC(=O)CCN1CC(C)OC(C)C1 (stereo not given)	-1	x	23*	19	2	3
Cc1nc2ccc(Br)cc2c(=O)n1Cc1cccs1	-1	x	-9	-32*	-18	8
C[C@@H]1C=CCCO[C@]12C(=O)N(Cc1ccc(F)cc1)c1cccc(Br)c12	4	x	0	-2	9	-2
C[C@@H]1CN([C@H](C)CO)C(=O)Cc2cc(NS(=O)(=O)c3cn(C)cn3)ccc2O[C@@H]1CN(C)Cc1ccc(C(=O)Nc2ccccc2N)cc1	-33	3	0	2	-7	0
O=C(CCl)N(C/C=C/c1ccccc1)c1ccc2c(c1)OCCO2	84*	x	4	10	-31	45
C[C@H]1CN([C@@H](C)CO)S(=O)(=O)c2ccc(C#CC3CC3)cc2O[C@@H]1CN(C)Cc1cncnc1	x	-5	x	-7	-9	12
C[C@@H]1CN([C@H](C)CO)C(=O)c2cc(NS(=O)(=O)c3ccccc3)ccc2O[C@@H]1CN(C)Cc1ccc(-c2ccccc2)cc1	0	9	15*	0	-5	-3
COc1cccc(-c2ccc([C@H]3[C@@H](CO)N4C(=O)CN(C(=O)C5CCC5)C[C@@H]34)cc2)c1	-3	-30	8	-4	1	3
COc1ccc2c3c(n(C)c2c1)[C@@H](CO)N(C(=O)Nc1ccc(F)cc1)CC31CCN(CC2CCOCC2)CC1	x	x	x	-2	x	x
COc1ccc(S(=O)(=O)Nc2ccc3c(c2)C(=O)N([C@H](C)CO)C[C@H](C)[C@@H](CN(C)Cc2ccc(Oc4ccccc4)cc2)O3)cc1	-2	2	22*	5	10	7
COc1cc(/C=C2\SC(=O)NC2=O)ccc1Oc1ccc([N+](=O)[O-])cc1[N+](=O)[O-]	-2	x	5	7	10	16
CCOc1ccc(N(C)S(=O)(=O)c2cc(-c3cc(C)no3)ccc2CC)cc1	57	-5	0	-8	22	-1
O=C(NCC[C@@H]1CC[C@@H](NS(=O)(=O)c2ccc(F)cc2)[C@@H](CO)O1)Nc1ccc(F)cc1	-8	3	-3	-7	0	-10
COc1ccc(NC(=O)Nc2ccc3c(c2)C(=O)N([C@H](C)CO)C[C@H](C)[C@@H](CN(C)Cc2ccc(C(F)(F)F)cc2)OCCCC[C@@H](C)O3)cc1	44	6	7	1	3	8
COc1ccccc1C(=O)Nc1cccc(NC(=O)c2ccccc2C)c1	-19	8	1	-34*	-11	-9
C=CC[C@H](CC(=O)N(CCO)Cc1ccccc1)C(=O)N[C@H](COC(=O)[C@@H](CC=C)Cc1ccc(F)cc1)Cc1c[nH]c2ccccc12	82*	7	x	13	x	0
c1ccc(-c2nn(-c3ccccc3)[n+](-c3ccccc3)n2)cc1	77*	1	x	-34	10	11
O=C(N/N=C/c1ccccc1OCc1ccccc1)c1cccs1	-34	0	x	x	-16	x
SMILES	PAX8 inh HTS	PGC1a acetyl inh	SIRT5 block	rRNA inh HTS	LGR2 inh	EWS-Fli inh
Cc1ccc2nc(NC(=O)CCCC(=O)O)sc2c1	2	x	-3	13	u	81*
CC(=O)N(C)C[C@H]1Oc2cc(-c3ccncc3)ccc2S(=O)(=O)N([C@H](C)CO)C[C@H]1C	x	5	-5	4	6	-15
O=C(NC(=S)N1CCCc2ccccc21)c1ccco1	-6	-11	22*	-3	-23	-16
Clc1ccc2c(c1)C1CC2CCN1Cc1ccccc1 (stereo not given)	-18	5	x	-4	9	-3
COc1cc(C2CC(=O)c3c(O)cc(O)cc3O2)ccc1O (stereo not given)	x	12	1	x	-10	4
O=C(CSc1nnc(-c2c[nH]c3ccccc23)o1)N1CCCCC1	x	x	-1	-33*	-21	-37
CC(=O)Nc1cccc2c1O[C@@H](CN(C)C(=O)OC(C)(C)C)[C@H](C)CN(C)C2=O	x	x	x	-2	x	x
CC1=NN(C(N)=S)C(=O)C1N=Nc1cccc(C)c1 (stereo not given)	-55	-3	-4	4	-27	-43
C[C@@H](NC(=O)C[C@H]1C[C@H]2c3cc(NC(=O)CC4CC4)ccc3O[C@H]2[C@@H](CO)O1)c1ccccc1	x	4	-3	1	18	-2
Oc1ccc(C[C@H]2CNC(=S)N2CC2CCCN2C[C@H](Cc2ccccc2)N2C[C@H](Cc3ccc(O)cc3)N(CC3CCCCCC3)C2=S)cc1 (stereo not given in full)	73*	-10	11	13	6	19
Cc1[nH]n(-c2cccc(Cl)c2)c(=O)c1C=NC12CN3CN(CN(C3)C1)C2	x	-1	x	x	x	x
CC1CCN(CCOCCOc2ccc(Cl)cc2Br)CC1	x	-10	0	-30*	10	-30
